# Assay outcomes as filed in PubChem.
# An excerpt weighted towards active compounds, which were near 8% of everything screened.
# HCV inh: HCV inhibition; Huh7.5.1 HCVcc-Cre infection, luciferase reporter, 44 h; 340,000 compounds, 3.4% hits; Potency, µM (titrated, usually from 41.8 µM), actives largely listed as inhibitors; AID 651820; active = well fitted inhibition curve with a large enough effect; inconclusive = small, poorly fitted or top-dose-only effect, or another doubt; inactive = no such curve, though single readings can be large or run the other way
#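 Whole-lifecycle infectious HCVcc-Cre system; cells 1,000/well, compound then virus (~0.5 moi) added 4 h after plating, 44 h culture. Luciferase read 15 sec following 15 min substrate incubation, room temp.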
# FMDV inh: foot and mouth disease virus antiviral activity | Potency, µM (doses to about 57.9 µM), actives largely listed as inhibitors | 410,000 compounds, 1.2% hits | FMDV antiviral cell-based qHTS | AID 1159524; calls by dose curve; tested in HEK293T cells; also: read-out not given here; nearly all actives have a fitted effect of over 45% in size
# LASV entry inh: blocks Lassa virus binding to or entry into cells; Lassa virus pseudotype entry inhibition, cell reporter; 300,000 compounds, 1.2% hits; Potency, µM (highest dose often 37.9 µM), usual class: inhibitors; calls by dose curve; tested in HEK293 cells; also: nearly all actives have a fitted effect of over 50% in size
# HCMV inh: blocks human cytomegalovirus replication | HFF cells, HCMV-luciferase reporter, 72 h; active compounds read low | activity change, negative = inhibition, % at 57.5 µM | 410,000 compounds, 4.5% hits | AID 1259415; in the data active = activity change below about -60%; inconclusive = no clear call, values can overlap the other calls; inactive = above about -39%
#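 Human foreskin fibroblasts infected with luciferase-reporter HCMV at MOI 1 PFU/cell, compounds at two doses. Luciferase measured 72 h post infection; normalized to buffer-only basal and Salinomycin (10uM) controls.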
# Marburg entry inh: blocks Marburg virus binding to or entry into cells. Potency, µM (top dose mostly 37.8 µM), actives largely listed as inhibitors. 300,000 compounds, 1.8% hits. Marburg virus pseudotyped entry inhibition, cell reporter; calls by dose curve; tested in HEK293 cells
# SARS PLpro yeast: inhibitors of SARS-CoV papain-like protease in yeast | S. cerevisiae expressing SARS-CoV PLpro, growth rescue | Potency, µM (doses to about 32.9 µM), usual class: activators | 330,000 compounds, 0.19% hits | AID 485353; calls by dose curve; also: nearly all actives have a fitted effect of over 55% in size
# Hits are given with their value; i = inactive; ? = inconclusive; nt = not tested or not shown; + = active, no number; ! = a repeat was not active.
SMILES,HCV inh,FMDV inh,LASV entry inh,HCMV inh,Marburg entry inh,SARS PLpro yeast
NC1=NC[C@H](CC2CCCCC2)N1CCc1cc(C(F)(F)F)cc(C(F)(F)F)c1,i,?,nt,-100.2,nt,i
CC1=C(c2ccc(C)cc2)S(=O)(=O)NC1=NCc1cccc(F)c1,nt,i,i,?,i,nt
COc1ccc(C2CC(C(F)(F)F)n3nc(C(=O)NCc4cn(C)nc4C)c(Cl)c3N2)cc1 (centres undefined),?,nt,i,-72,?,i
c1ccc(-c2cc3ccccc3[nH]2)cc1,?,i,nt,-65.1,nt,i
COc1ccc(C(=O)Nc2ccc(-c3ccc(C)o3)cc2)cc1S(=O)(=O)N1CCOCC1,2.5µM,10µM,7.9µM,-96,13µM,i
COC(=O)c1cc(-c2ccccc2)sc1NC(=O)CN1C(=O)c2ccccc2C1=O,?,i,i,-64.1,i,i
Cc1ccc(C(=O)N/N=C/c2ccc([N+](=O)[O-])s2)cc1,2.8µM,2.8µM,?,i,11µM,i
CCNc1oc(-c2cccc3ccccc23)nc1C#N,?,i,i,i,i,nt
Fc1ccc(C[n+]2c(-c3ccccc3)cc(-c3ccccc3)cc2-c2ccccc2)cc1,10µM,i,nt,-84,nt,i
CCOC(=O)C1=C(CC)Nc2ccccc2N=C1NC(=O)Nc1ccc(Cl)c(Cl)c1,?,i,?,-98,?,i
CCCc1cc(C(=O)Nc2c(C)nn(Cc3c(Cl)cccc3Cl)c2C)no1,nt,i,3.98µM,i,?,nt
COc1ccc(C(=O)Nc2ccc(C(=O)N3CCOCC3)cc2)cc1OC,i,i,nt,i,i,i
O=C(N/N=C/c1ccccc1C(=O)O)c1ccc(COc2cccc3cccnc23)cc1,i,i,i,i,?,i
CN1Cc2c(N3CCOCC3)nc3sc(C(=O)c4ccc(Br)cc4)c(N)c3c2CC1(C)C,i,i,?,-95,?,i
C=CCNC(=O)N1CCc2nc(CCCC)c3c(c2C1)CO[C@@H](C)C3,nt,nt,nt,nt,i,nt
CN(C)Cc1ccccc1-c1cc(N(C)Cc2ccco2)ncn1,nt,i,nt,nt,nt,nt
C[C@@H]1CN([C@H](C)CO)C(=O)c2cc(Br)cnc2O[C@H]1CN(C)C(=O)c1ccc(F)cc1,nt,nt,nt,i,nt,nt
Cc1nn(CCC(=O)NC(C)C)c(=O)c2nn(-c3ccccc3)c(C)c12,nt,i,i,i,nt,nt
Cn1c(CN2CCN(S(C)(=O)=O)CC2)nc2cc([N+](=O)[O-])ccc21,i,i,i,-101,?,i
COC(=O)N[C@@H](c1ccc(Cl)cc1)C(C(C)=O)C(=O)OC (some centres undefined),nt,nt,nt,nt,i,nt
Cc1ccc(NC(=S)N/N=C2/CCCCc3ccccc32)cc1,i,i,nt,i,nt,i
O=S(=O)(c1ccc2c(c1)OCCO2)N1CCC(c2nc3ccc(Cl)cc3[nH]2)CC1,?,14µM,i,-96,?,i
CC(=O)c1c(C)[nH]c(C(=O)CSc2nc3ccccc3c(=O)n2CCCN2CCOCC2)c1C,i,i,i,i,21µM,i
CC(C)NCC(O)COc1cccc2ccccc12 (centres undefined),i,i,i,i,0.794µM!,i
O=C(Nc1ccc(Br)cc1)c1ccc(F)c(S(=O)(=O)N2CCCc3ccccc32)c1,nt,?,?,-99,nt,nt
SMILES,HCV inh,FMDV inh,LASV entry inh,HCMV inh,Marburg entry inh,SARS PLpro yeast
CCc1nn(CC(=O)NCCc2ccc(Cl)cc2)c(=O)c2cc3c(OC)cccc3n12,nt,i,nt,i,i,nt
CC1CN(CC(=O)NCCC2COc3ccccc3O2)Cc2cc(Cl)ccc2O1 (centres undefined),nt,i,nt,nt,nt,nt
COc1ccc(CCNc2ncnc3onc(C)c23)c(OC)c1,nt,13µM,i,?,nt,nt
Cc1cc(C)c2c(CC(=O)Nc3c(C(=O)c4ccc(F)cc4)oc4ccccc34)coc2c1,nt,i,i,i,i,nt
CCCCn1c(C2CC(=O)N(c3ccc(OCC)cc3)C2)nc2ccccc21 (centres undefined),nt,i,i,i,i,nt
CCN(CC)S(=O)(=O)c1ccc2oc(C(=O)NCC3COc4ccccc4O3)c(C)c2c1 (centres undefined),10µM,?,23µM,i,?,i
Cc1ccc(-c2nc(CCNC(=O)C(=O)Nc3ccc(C)c(Cl)c3)cs2)cc1,nt,i,i,i,nt,nt
CCOC(=O)C1(CCOc2ccccc2)CCN(Cc2ccncc2)CC1,?,?,i,i,?,i
COc1ccc2c(c1)[C@@H](NC(=O)OCc1ccccc1)[C@H](C)[C@@H](C(C)C)N2,nt,nt,nt,i,nt,nt
CCOc1cc(Cl)c(S(=O)(=O)n2cc(C)nc2CC)cc1Cl,nt,?,?,?,i,nt
COc1cc(/C=C2/CCc3ccccc3C2=O)cc(OC)c1OC,?,?,?,?,11.2µM,i
CC(=O)N1CCN(c2nc(-c3cccs3)nc3ccccc23)CC1,11.2µM,i,?,i,?,i
c1ccc(-c2csc(Nc3ccccn3)n2)cc1,i,i,?,i,?,i
CCCN(C(=O)c1ccc2c(SCC(=O)O)c3c(nc2c1)CCC3)c1cccc(C)c1,i,i,nt,-60.2,nt,i
CCOC(=O)c1cc(-c2ccccc2)n(-c2cccc(C(=O)Nc3cccc(F)c3)c2)c1C,nt,i,i,+,nt,nt
Cc1cccc(NC(=O)Cn2cc(C(=O)C3CCCCC3)c3ccccc32)c1C,nt,?,i,-92.6,?,nt
CC(C)OCCCNC(=O)c1cc2c(-c3ccc(Cl)cc3)nn(C)c2s1,nt,i,i,i,i,nt
O=S1(=O)c2ccc(Br)cc2OC2CCCC[C@@H]2N1Cc1ccccc1 (some centres undefined),nt,nt,nt,i,nt,nt
COc1ccc(N2CCN(CCCNC(=O)c3cc(Nc4ccc(OC)cc4OC)nc4ccccc34)CC2)cc1,nt,22.4µM,?,i,nt,nt
O=C(O)c1cccc(Nc2nc(-c3cccnc3)nc3ccccc23)c1,i,i,i,i,i,i
CCOc1cc(S(=O)(=O)N(Cc2ccccc2)Cc2ccccc2)c(OCC)cc1-n1cnnn1,nt,i,i,i,20.6µM,i
Cn1c(=O)c2c(nc(CN3CCN(c4ccccc4F)CC3)n2Cc2ccccc2F)n(C)c1=O,nt,i,i,i,i,nt
CCc1ccc(C2=C(C)C(N3CCC(C(=O)NCCc4ccco4)CC3)=NS2(=O)=O)cc1,nt,i,i,-62.3,nt,nt
CCCCc1c(-c2cccc(Cl)c2)ncn1CCc1ccccc1OC,nt,22µM,nt,-80,nt,nt
Cc1ccc(NC(=O)Cn2c(O)c(N=NC(N)=S)c3ccccc32)cc1,?,i,?,i,8.9µM,i
COc1ccc(C)c2sc(N(CCCN(C)C)C(=O)c3ccc4c(c3)OCCO4)nc12,?,i,10µM,i,?,i
Cc1sc(NC(=O)c2ccco2)c(CN2CCC(C)CC2)c1C,?,i,i,i,?,i
